Source: PubChem BioAssay (National Center for Advancing Translational Sciences (NCATS))
Tau ThT inhib – qHTS for Inhibitors of Tau Fibril Formation, Thioflavin T Binding | Microtubule-associated protein tau (Homo sapiens), P10636 | recombinant tau K18 P301L, heparin-induced fibrillization, ThT fluorescence | Potency, µM (highest dose often 57.4 µM), hits mostly inhibitors | 2.1% of 270,000 active | AID 1460, 2008; note: nearly all actives have a fitted effect of over 55% in size
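Heparin-induced (20 uM) aggregation of recombinant human K18 P301L tau, 15 uM unlabeled with 0.24 uM labeled, pH 7 acetate buffer, 6 hr at 37 C with compound. Fibrils quantified by 30 uM ThT fluorescence after 1 hr ambient incubation.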
Tau FP inhib – qHTS for Inhibitors of Tau Fibril Formation, Fluorescence Polarization; Microtubule-associated protein tau (Homo sapiens), P10636; K18 P301L tau heparin fibrillization, Alexa594 FP, 6 h; Potency, µM (doses to about 57.7 µM), usual class: inhibitors; 0.39% of 280,000 active; AID 1468, 2008; note: nearly all actives have a fitted effect of over 55% in size
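Compound effects on tau fibrillization are measured by Alexa 594 fluorescence polarization (ex 555, em 632 nm). K18 P301L tau is used at 15 uM with 0.24 uM labeled tracer, and 20 uM heparin induces aggregation over 6 hr at 37 C.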
FBPA coupling cs – qHTS Assay for Inhibitors of Fructose-1,6-bisphosphate Aldolase from Giardia Lamblia: Coupling assay counterscreen; coupling enzyme system counterscreen, AmpLite Red fluorescence; 0.67% of 290,000 active; activity change, negative = inhibition, % at 58.2 µM, hits read low; in the data active = activity change below about -30%
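Fluorescence at 525 nm excitation and 598 nm emission measured inhibition of the coupled detection system without aldolase. Compounds (at 57.5 uM final) were preincubated 10 min at room temperature with coupling enzyme reagent before a 20 min substrate/AmpLite Red step.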
USP1-UAF1 inh – Inhibitors of USP1/UAF1: Primary Screen; AID 743255, 2014; 0.23% of 390,000 active; recombinant USP1/UAF1, Ub-Rhodamine cleavage fluorescence; Potency, µM (series often up to 57.1 µM), actives largely listed as inhibitors; Ubiquitin carboxyl-terminal hydrolase 1 (Homo sapiens), O94782; note: nearly all actives have a fitted effect of over 60% in size
Target sequence (O94782 whole entry, looked up): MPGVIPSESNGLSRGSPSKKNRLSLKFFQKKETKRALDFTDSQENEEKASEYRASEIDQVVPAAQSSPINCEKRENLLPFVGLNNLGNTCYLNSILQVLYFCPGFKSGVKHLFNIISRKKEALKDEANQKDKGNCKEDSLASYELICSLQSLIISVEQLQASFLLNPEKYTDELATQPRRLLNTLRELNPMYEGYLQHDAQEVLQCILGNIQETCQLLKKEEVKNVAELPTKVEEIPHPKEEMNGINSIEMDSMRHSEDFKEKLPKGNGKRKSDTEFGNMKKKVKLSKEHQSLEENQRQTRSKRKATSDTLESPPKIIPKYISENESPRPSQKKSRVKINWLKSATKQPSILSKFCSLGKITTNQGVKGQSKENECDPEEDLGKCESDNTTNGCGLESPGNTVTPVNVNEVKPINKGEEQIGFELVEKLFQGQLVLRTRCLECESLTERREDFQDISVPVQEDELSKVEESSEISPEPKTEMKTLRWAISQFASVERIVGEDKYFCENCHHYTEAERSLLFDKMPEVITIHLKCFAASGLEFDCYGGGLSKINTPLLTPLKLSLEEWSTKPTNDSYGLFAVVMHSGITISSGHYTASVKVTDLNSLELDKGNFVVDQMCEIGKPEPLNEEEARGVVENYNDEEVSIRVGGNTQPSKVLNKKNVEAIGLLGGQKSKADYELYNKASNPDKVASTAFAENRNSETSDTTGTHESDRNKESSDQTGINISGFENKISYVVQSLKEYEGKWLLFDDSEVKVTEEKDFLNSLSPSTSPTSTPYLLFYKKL
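1 nM enzyme complex + cpd, 15 min RT; start with Ub-Rho 150nM final; kinetic fluorescence ex 480/em 540, 6 reads q60 s. Buffer 50mM HEPES pH 7.8, 0.5mM EDTA, 0.1 mg/ml BSA, 1mM TCEP, 0.01% Tween-20.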
Tau fluor cs – Counterscreen qHTS for Inhibitors of Tau Fibril Formation, Fluorescence Polarization; tau K18 P301L (four-repeat tau fragment) Alexa594 fluorescence, heparin fibrillization; Potency, µM (top dose mostly 57.7 µM); 0.93% of 280,000 active; AID 1463, 2008; note: nearly all actives have a fitted effect of over 55% in size
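Human K18 P301L tau (15 uM unlabeled plus 0.24 uM Alexa 594-labeled, final) in 100 mM sodium acetate pH 7 was mixed with compound and 20 uM heparin and incubated 6 hr at 37 C.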
Large screens that a line does not name were inactive; [ ] = dose if it differs, or a comment. Compounds with a hit are over-represented: about 2.3% of the library has one in this group of screens. Unless noted, calls come from the whole dose curve; as a rule, active = well fitted curve in the direction sought with a large enough effect; inconclusive = small, poorly fitted or top-dose-only effect, or another doubt; inactive = no such curve, though single readings can be large; an effect the other way counts as inactive or inconclusive.

CC1=NN(c2ccccc2)C(=O)/C1=C/C=C/C=C/N(C)C	Tau ThT inhib 16µM, USP1-UAF1 inh inconclusive
Cc1cc(C)cc(N=c2c([N+](=O)[O-])nn(-c3ccc4c(c3)OCCO4)n2O)c1	Tau ThT inhib inconclusive, Tau FP inhib inconclusive, Tau fluor cs inconclusive
Cc1ccc(NC2=C(N3CCCCC3)C(=O)c3ccccc3C2=O)cc1	FBPA coupling cs -45, USP1-UAF1 inh inconclusive
COc1ccc(N/C=C/c2nc(SC)nnc2C)cc1	Tau ThT inhib 3.2µM, USP1-UAF1 inh inconclusive
CC(=O)c1c(C)oc2c1cc(O)c1ccccc12	none (no result: Tau ThT inhib)
CC[C@H](C)[C@H](NC(=O)[C@H](Cc1ccc(O)cc1)NC(=O)CNC(=O)[C@@H]1CCCN1C(=O)[C@H](CC(=O)O)NC(=O)[C@@H](N)CS)C(=O)NCC(=O)N[C@@H](CO)C(=O)N[C@@H](CCCN=C(N)N)C(N)=O	none (no result: Tau ThT inhib, Tau FP inhib, USP1-UAF1 inh, Tau fluor cs)
COC(=O)c1ccc(C(=O)Nc2nc3cc(N)c(C)cc3s2)cc1	none (no result: Tau ThT inhib, Tau FP inhib, Tau fluor cs)
CCC(C)(C)n1nnnc1C(c1cc2cc(C)ccc2[nH]c1=O)N1CCCc2ccccc21 (configuration not stated)	Tau ThT inhib inconclusive
O=C(CSc1nc2ccccc2[nH]1)Nc1nc(-c2cccc(Br)c2)cs1	Tau FP inhib 14µM, Tau fluor cs inconclusive
CCN(CC)c1ccc(NC(=O)Nc2cccc(C(C)=O)c2)cc1	Tau ThT inhib inconclusive, Tau fluor cs 18µM[quencher]
CC(=O)Nc1c(C)nn(-c2ccccc2)c1N1CCC(C(=O)NCc2cccc(F)c2)CC1	none (no result: FBPA coupling cs)
COC(=O)c1ccc(-c2nc3cc(Cl)c(N)cc3s2)cc1	Tau ThT inhib inconclusive, FBPA coupling cs -32, USP1-UAF1 inh inconclusive
Cc1ccccc1/C=C1\SC(=S)N(/N=C/c2cc([N+](=O)[O-])ccc2O)C1=O	Tau ThT inhib 25µM, Tau fluor cs inconclusive
CC(C)(C)c1cc[n+](/C(C(=S)NC2CC2)=C(/[O-])c2ccc(Cl)s2)cc1	Tau ThT inhib inconclusive, FBPA coupling cs -44
CC[n+]1c(/C=C/Nc2ccccc2)sc2ccccc21	Tau ThT inhib inconclusive, Tau fluor cs 28µM[fluorescent]
COC(=O)c1cc(=O)c(O)c2c(O)c(O)ccc2c1	Tau ThT inhib 3.5µM, Tau FP inhib 7.9µM, FBPA coupling cs -31, Tau fluor cs inconclusive (no result: USP1-UAF1 inh)
CCCS(=O)(=O)N1CCC(C(=O)N2CCN(C(=O)OCC)CC2)CC1	none
O=C(c1ccco1)c1coc2c1cc(O)c1ccccc12	Tau ThT inhib 3.5µM, FBPA coupling cs -31, USP1-UAF1 inh inconclusive, Tau fluor cs inconclusive
COc1ccc(S(=O)(=O)n2nc(-c3ccco3)nc2NCc2ccc(N(C)C)cc2)cc1	Tau FP inhib inconclusive, Tau fluor cs inconclusive (no result: FBPA coupling cs)
Cc1cc(N2CCOCC2)ccc1/C=C1/SC(=O)NC1=O	Tau ThT inhib 10µM
COc1ccc(C(=O)Cc2nnc(C)s2)c(OC)c1	Tau ThT inhib inconclusive, FBPA coupling cs -33.7
COc1ccc(-c2csc(N3N=C(C)C(C)C3=O)n2)cc1 (configuration not stated)	Tau ThT inhib inconclusive
CCN(CC)c1ccc(/C=N/NS(=O)(=O)c2cccc([N+](=O)[O-])c2)cc1	Tau ThT inhib inconclusive, Tau FP inhib inconclusive, Tau fluor cs inconclusive
COCCCNC(=O)CCCn1c(SCC(=O)c2ccc(F)cc2)nc2c(sc3ccccc32)c1=O	none (no result: FBPA coupling cs)
O=C(Nc1cc(Br)c(O)c(Br)c1)c1cccc(NC(=O)c2ccco2)c1	none (no result: Tau ThT inhib, Tau FP inhib, Tau fluor cs)
Clc1ccc2c(c1)-c1ccccc1C1=NCCN12	none (no result: Tau ThT inhib, Tau FP inhib, FBPA coupling cs, Tau fluor cs)
C=CCC(Nc1ccccc1)C12C=CC(O1)C(C(=O)OC)=C2C(=O)OC (configuration not stated)	Tau ThT inhib 7.9µM
CCC(=O)N(CC)C1=C(O)c2ccccc2C(=O)C1=O	Tau ThT inhib 15.8µM, Tau FP inhib inconclusive, FBPA coupling cs -60.9, USP1-UAF1 inh 25.1µM, Tau fluor cs inconclusive
Cc1ccc(-n2nc(-c3ccccc3)cc2Nc2ccccc2N)cc1	Tau ThT inhib inconclusive, Tau fluor cs inconclusive
CC(=O)CSc1nsc(SCC(C)=O)c1C#N	Tau ThT inhib 16µM, Tau FP inhib inconclusive
Oc1ccc2c(ccc3[nH]cnc32)c1	none
